From PubChem BioAssay
The source made the active and inactive calls.

Assays:
[1] = E. coli DRC41 culture turbidity changes, primary screen, E. coli filamentation inducer project, strain DRC41, OD650, 48 h (AID 1152);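 note: E. coli MC1000 strain DRC41 lacking acrAB efflux pump and sulA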; conditions: E. coli DRC41 (acrAB sulA), higher = more signal, called active from +8 up or from −8 down
[2] = small-molecule binders of probe aLefty1, primary screen, biochemical, small-molecule microarray, 635/667 nm fluorescence (AID 1153); conditions: higher = more signal;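 note: score merges spot fluorescence with signal-to-noise ratio from the scanned slide images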
[3] = PSAC antagonists in infected red cells, primary screen, cell-based, P. falciparum Indochina, OD700, 1 h (AID 1154); conditions: P. falciparum Indochina infected RBC osmotic lysis, higher = more signal, called active from +8 up or from −8 down
[4] = PSAC antagonists in infected red cells, primary screen, cell-based, P. falciparum Indochina, OD700, 2 h (AID 1155);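 note: lysis reports solute entry through the parasite surface anion channel PSAC; channel blockers reduce lysis of infected cells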; conditions: P. falciparum Indochina infected erythrocytes, osmotic lysis OD700; higher = more signal, called active from +8 up or from −8 down
[5] = osmotic lysis modulators in infected erythrocytes, primary screen, PSAC antagonist project, cell-based, P. falciparum Indochina, OD700, 3 h (AID 1156); conditions: higher = more signal, called active from +8 up or from −8 down
[6] = PSAC antagonists in infected red cells, primary screen, cell-based, P. falciparum Indochina, OD700, 18 h (AID 1157); conditions: P. falciparum Indochina infected erythrocytes, osmotic lysis OD700, 18 h; higher = more signal, called active from +8 up or from −8 down
[7] = modulators of S6 phosphorylation in cells, primary screen, cell-based, A549, cytoblot, luminescence, serum-stimulated (AID 1158); conditions: A549 phospho-S6 cytoblot, 5 h, higher = more signal;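 note: serum-stimulated A549 lung adenocarcinoma cells; signal is phosphorylated S6 detected by cytoblot immunostaining with HRP secondary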
[8] = target: NADPH oxidase 2 (Homo sapiens) (UniProt P04839); experiment: NOX2-dependent H2O2 signal modulators, primary screen, NOX inhibitor project, cell-based, HEK293-NOX2, PMA-stimulated, Amplex Red fluorescence (AID 1159); conditions: 45 min, higher = more signal, called active from +8 up or from −8 down; note: test concentration not given here
Chain of NADPH oxidase 2 (Homo sapiens) (P04839 whole entry, looked up): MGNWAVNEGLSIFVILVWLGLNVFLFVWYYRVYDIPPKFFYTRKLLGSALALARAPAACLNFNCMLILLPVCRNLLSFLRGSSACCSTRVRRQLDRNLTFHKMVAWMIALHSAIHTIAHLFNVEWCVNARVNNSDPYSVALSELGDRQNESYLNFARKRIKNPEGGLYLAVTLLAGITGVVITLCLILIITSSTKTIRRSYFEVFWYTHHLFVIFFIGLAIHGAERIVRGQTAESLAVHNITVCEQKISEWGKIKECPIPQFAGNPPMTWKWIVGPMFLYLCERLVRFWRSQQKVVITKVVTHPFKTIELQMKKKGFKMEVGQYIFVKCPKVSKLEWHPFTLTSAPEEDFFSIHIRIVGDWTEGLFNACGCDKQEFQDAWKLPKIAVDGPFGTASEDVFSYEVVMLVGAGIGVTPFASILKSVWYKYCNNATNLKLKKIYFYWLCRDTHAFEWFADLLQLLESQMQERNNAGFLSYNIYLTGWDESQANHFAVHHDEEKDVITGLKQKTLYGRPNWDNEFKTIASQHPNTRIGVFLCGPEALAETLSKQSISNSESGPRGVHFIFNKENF

[9] = target: NADPH oxidase 4 (Homo sapiens) (UniProt Q9NPH5); experiment: NOX4-dependent H2O2 signal modulators, primary screen, NOX inhibitor project, cell-based, HEK293-NOX4, tetracycline-induced, Amplex Red fluorescence (AID 1160); conditions: 45 min, higher = more signal, called active from +8 up or from −8 down
Chain of NADPH oxidase 4 (Homo sapiens) (Q9NPH5 whole entry, looked up): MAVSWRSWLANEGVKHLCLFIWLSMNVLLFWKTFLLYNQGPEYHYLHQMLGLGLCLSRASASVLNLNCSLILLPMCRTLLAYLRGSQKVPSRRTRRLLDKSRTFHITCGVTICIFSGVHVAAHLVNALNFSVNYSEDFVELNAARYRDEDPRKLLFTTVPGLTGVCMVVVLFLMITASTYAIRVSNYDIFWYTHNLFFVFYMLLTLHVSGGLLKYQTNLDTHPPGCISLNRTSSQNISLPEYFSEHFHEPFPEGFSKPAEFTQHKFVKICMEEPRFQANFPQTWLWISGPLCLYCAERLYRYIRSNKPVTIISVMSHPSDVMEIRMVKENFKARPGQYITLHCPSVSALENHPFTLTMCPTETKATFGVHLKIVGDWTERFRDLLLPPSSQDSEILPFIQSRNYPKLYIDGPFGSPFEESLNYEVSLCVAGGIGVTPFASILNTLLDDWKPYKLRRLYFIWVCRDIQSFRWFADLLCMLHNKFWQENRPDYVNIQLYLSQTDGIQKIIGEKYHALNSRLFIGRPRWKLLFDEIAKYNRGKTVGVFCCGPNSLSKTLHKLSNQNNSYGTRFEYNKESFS

[10] = target: NADPH oxidase 5 (Homo sapiens) (UniProt Q96PH1); experiment: NOX5-dependent H2O2 signal modulators, primary screen, NOX inhibitor project, cell-based, HEK293-NOX5, Amplex Red fluorescence (AID 1161); conditions: HEK293-NOX5, ionomycin, 45 min, higher = more signal
Chain of NADPH oxidase 5 (Homo sapiens) (Q96PH1 whole entry, looked up): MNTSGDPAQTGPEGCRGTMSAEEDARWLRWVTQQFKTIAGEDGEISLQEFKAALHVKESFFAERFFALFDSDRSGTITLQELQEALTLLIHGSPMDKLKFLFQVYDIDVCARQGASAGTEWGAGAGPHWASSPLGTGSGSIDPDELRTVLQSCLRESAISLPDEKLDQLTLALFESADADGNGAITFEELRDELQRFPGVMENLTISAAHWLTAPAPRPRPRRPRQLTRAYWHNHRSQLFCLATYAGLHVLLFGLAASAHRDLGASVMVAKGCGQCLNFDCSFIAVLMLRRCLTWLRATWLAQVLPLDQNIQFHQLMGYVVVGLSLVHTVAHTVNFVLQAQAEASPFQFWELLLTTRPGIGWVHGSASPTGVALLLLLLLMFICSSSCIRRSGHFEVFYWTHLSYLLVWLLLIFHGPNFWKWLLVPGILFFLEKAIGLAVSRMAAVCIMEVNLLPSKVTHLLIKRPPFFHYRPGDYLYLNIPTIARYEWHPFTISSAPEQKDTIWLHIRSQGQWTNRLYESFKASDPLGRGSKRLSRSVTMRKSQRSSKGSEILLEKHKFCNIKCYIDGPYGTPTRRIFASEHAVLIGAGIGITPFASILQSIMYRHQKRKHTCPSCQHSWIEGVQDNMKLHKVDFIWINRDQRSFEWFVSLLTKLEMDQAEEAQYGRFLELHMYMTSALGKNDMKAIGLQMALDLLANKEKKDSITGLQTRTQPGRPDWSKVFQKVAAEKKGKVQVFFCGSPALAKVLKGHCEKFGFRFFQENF

[11] = A549 cell viability effects, profiling panel, calcein-AM fluorescence, 48 h, basal (AID 1162); conditions: higher = more signal; note: test concentration not given here
[12] = adipocyte viability effects, profiling panel, cell-based, 3T3-L1 adipocytes, calcein-AM fluorescence, 48 h, basal (AID 1163); conditions: 3T3-L1 adipocytes viability, higher = more signal; note: test concentration not given here
[13] = HepG2 cell viability effects, profiling panel, calcein-AM fluorescence, 48 h, basal (AID 1164); conditions: higher = more signal; note: test concentration not given here
[14] = MM1S cell viability effects, profiling panel, calcein-AM fluorescence, 48 h, basal (AID 1165); conditions: higher = more signal;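 note: viability of MM1S multiple myeloma cells under basal unstimulated conditions; test concentration not given here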
[15] = basal RPMI8226 viability, no added stimulus, profiling panel, cell-based, calcein-AM fluorescence, 48 h, PK04 Diversity Set (AID 1166); conditions: RPMI8226 myeloma viability, higher = more signal;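 note: cells grown under basal conditions without added stimulus; test concentration not given here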
[16] = basal HepG2 mitochondrial membrane potential changes, profiling panel, cell-based, JC-1 fluorescence, 24 h, 100 nL compound (AID 1167); conditions: higher = more signal; note: test concentration not given here
[17] = basal 3T3-L1 adipocyte mitochondrial potential changes, profiling panel, cell-based, JC-1 fluorescence, 3T3-L1 adipocytes, 24 h, 100 nL compound (AID 1168); conditions: JC-1 mitochondrial fluorescence, higher = more signal, called active from +8 up or from −8 down; note: test concentration not given here
[18] = basal RPMI8226 mitochondrial membrane potential changes, profiling panel, cell-based, JC-1 fluorescence, 24 h, 100 nL compound (AID 1169); conditions: RPMI8226 myeloma, JC-1 mitochondrial potential fluorescence, higher = more signal; note: test concentration not given here
[19] = basal MM1S mitochondrial membrane potential changes, profiling panel, cell-based, JC-1 fluorescence, 24 h, 100 nL compound (AID 1170); conditions: higher = more signal; note: test concentration not given here
[20] = A549 lung cancer cell viability effects, profiling panel, resazurin fluorescence, 24 h, PK04 Diversity Set (AID 1171); conditions: higher = more signal, called active from +8 up or from −8 down; note: test concentration not given here

SMILES | z-score [1] | composite z-score [2] | z-score [3] | z-score [4] | z-score [5] | z-score [6] | z-score [7] | z-score [8] | z-score [9] | z-score [10] | z-score [11] | z-score [12] | z-score [13] | z-score [14] | z-score [15] | z-score [16] | z-score [17] | z-score [18] | z-score [19] | z-score [20]
CCOc1ccc(N2C(=O)CSC2c2cccc([N+](=O)[O-])c2)cc1 (stereo not given) | 0.379 (inactive) | 0.166 | 0.289 (inactive) | 0.285 (inactive) | 0.85 (inactive) | 0.0093 (inactive) | -0.287 | -0.957 (inactive) | -0.214 (inactive) | 0.887 | 1.77 | -0.704 | 1.1 | -0.119 | -0.804 | 1.61 | 0.989 (inactive) | -0.127 | -0.288 | 0.0421 (inactive)
NC(=O)[C@@H]1[C@H]2C(=O)O[C@H](c3ccccc3)[C@H](c3ccccc3)N2[C@H](c2ccc(OCCO)cc2)[C@@]12C(=O)Nc1ccc(C#CC3=CCCCC3)cc12 | 1.96 (inactive) | 0.189 | 3 (inactive) | 0.651 (inactive) | -1.59 (inactive) | -0.198 (inactive) | 1.1 | 0.814 (inactive) | 0.68 (inactive) | 2.3 | -0.985 | 1.06 | -3.51 | -3.28 | -4.06 | -2.81 | 0.396 (inactive) | -0.834 | -1.71 | -1.01 (inactive)
O=C(NC1CC1)[C@@H]1c2ccccc2C(=O)N(Cc2cc(F)cc(C(F)(F)F)c2)[C@H]1c1ccc(CO)cc1 | -0.857 (inactive) | -0.205 | 1.88 (inactive) | 0.115 (inactive) | 0.943 (inactive) | 0.0358 (inactive) | -0.185 | -0.0603 (inactive) | 0.463 (inactive) | 0.515 | 0.35 | -0.392 | -0.134 | -1.65 | 0.88 | 0.86 | -0.587 (inactive) | 0.0276 | -0.232 | 1.36 (inactive)
C=CCNC(=O)[C@@H]1[C@H]2C(=O)O[C@H](c3ccccc3)[C@H](c3ccccc3)N2[C@H](c2ccc(OCCO)cc2)[C@@]12C(=O)N(C(=O)OCCOC)c1ccc(C#CCC(C(=O)OC)C(=O)OC)cc12 | -0.314 (inactive) | 0.404 | 7.08 (inactive) | 1.72 (inactive) | -0.211 (inactive) | 0.581 (inactive) | -0.0943 | 2.26 (inactive) | 1.2 (inactive) | 1.37 | -0.906 | 0.445 | -0.713 | -1.85 | -1.34 | 0.366 | 0.0731 (inactive) | -0.799 | -1.16 | 0.185 (inactive)
C=C(C)[C@@H]1CC=C(C(O)C2C=CC3C(=O)NC(=O)C3N2Nc2ccc(Cl)cc2Cl)CC1 (stereo not given in full) | -2.9 (inactive) | 0.266 | 5.74 (inactive) | 1.4 (inactive) | -0.372 (inactive) | 1.61 (inactive) | -1.02 | -2.38 (inactive) | -6.41 (inactive) | -3.51 | -3.8 | 0.641 | -3.88 | -3.71 | -3.89 | -3.7 | -0.432 (inactive) | -0.934 | -0.944 | -2.76 (inactive)
CCOC(=O)C1=CC[C@H]2C(=O)N(c3ccccc3)C(=O)[C@@H]12 | -1.58 (inactive) | 0.0027 | 0.399 (inactive) | 0.772 (inactive) | 0.692 (inactive) | 0.339 (inactive) | -0.743 | -0.234 (inactive) | -2.03 (inactive) | -2.36 | -0.538 | -0.405 | 0.229 | -0.472 | 0.217 | -1.8 | -1.28 (inactive) | -0.00668 | 0.371 | 0.396 (inactive)
CC(C)=CCCC(C)=CC(O)C1C=CC2C(=O)N(c3ccccc3)C(=O)C2N1Nc1ccc(C(C)C)cc1 (stereo not given) | -0.843 (inactive) | 0.201 | 0.934 (inactive) | 0.219 (inactive) | 0.391 (inactive) | 0.729 (inactive) | -0.765 | -1.11 (inactive) | -1.15 (inactive) | -1.34 | -1.27 | -0.276 | -0.964 | 0.105 | -0.589 | -1.09 | -0.696 (inactive) | 0.465 | 1.06 | 0.38 (inactive)
O=C(NCCN1CCOCC1)[C@@H]1c2ccccc2C(=O)N(Cc2cc(C(F)(F)F)cc(C(F)(F)F)c2)[C@H]1c1ccc(CO)cc1 | -0.0112 (inactive) | 0.0479 | 2.81 (inactive) | 1.44 (inactive) | 0.591 (inactive) | 0.526 (inactive) | -0.474 | -0.0635 (inactive) | 0.271 (inactive) | 2.36 | 1.79 | -0.587 | 1.82 | 0.266 | -0.0119 | 2.85 | 0.252 (inactive) | -0.021 | -0.227 | 0.0288 (inactive)
O=C1C2C=CC(C(O)C=Cc3ccc([N+](=O)[O-])cc3)N(Nc3ccccc3F)C2C(=O)N1c1ccccc1 (stereo not given) | -1.37 (inactive) | 0.329 | 13.1 (active) | 3.11 (inactive) | 0.105 (inactive) | 1.59 (inactive) | -0.832 | -1.43 (inactive) | -3.02 (inactive) | -3.26 | -0.212 | -0.846 | -0.0729 | -1.45 | -0.343 | -1.33 | -1.55 (inactive) | -0.22 | -1.54 | 0.0067 (inactive)
NC(=O)NCC#Cc1ccc2c(c1)[C@]1(C(=O)N2)[C@H](C(=O)O)[C@H]2C(=O)O[C@H](c3ccccc3)[C@H](c3ccccc3)N2[C@@H]1c1ccc(O)cc1 | -1.29 (inactive) | 0.642 | 0.141 (inactive) | 0.0468 (inactive) | -0.357 (inactive) | 0.27 (inactive) | -0.603 | 1.17 (inactive) | -0.399 (inactive) | -0.349 | 0.715 | 0.407 | 0.611 | -0.944 | 0.0565 | -1.43 | -1.56 (inactive) | 0.123 | 0.126 | 1.22 (inactive)
